Consider 97 compounds from PubChem BioAssay AID504339 (National Center for Advancing Translational Sciences (NCATS), 2011).

Several values for one entry are separate records, joined by “and”; a condition that tells them apart may be missing. Equal entries are not always repeated. Among all 390,000 compounds or so, about 17,000 (4.4%) were called active. Not shown: some 8% with an inconclusive outcome. Calls follow the shape of the dose curve; as a rule, active = well fitted inhibition curve with a large enough effect; inconclusive = small, poorly fitted or top-dose-only effect; inactive = no such curve, though single readings can be large or run the other way. The entries come from a sample that favours actives as a whole. A call without a number means that no potency is given here. Some compounds were tested as several samples or in several runs, with calls that do not always agree.
Potency is read from the fitted curve at half-maximal effect.

The target of the experiment is Lysine-specific demethylase 4A (Homo sapiens) (UniProt O75164). Briefly: qHTS Assay for Inhibitors of JMJD2A-Tudor Domain. Also: nearly all actives have a fitted effect of over 50% in size. The note with it: AlphaScreen JMJD2A-Tudor / H3K4me3 peptide binding; series mostly up to 114 µM. (In general: In qHTS, concentration-response curves come from the screen itself.)
Chain of Lysine-specific demethylase 4A (Homo sapiens) (O75164 whole entry, looked up, the tested form may be a part): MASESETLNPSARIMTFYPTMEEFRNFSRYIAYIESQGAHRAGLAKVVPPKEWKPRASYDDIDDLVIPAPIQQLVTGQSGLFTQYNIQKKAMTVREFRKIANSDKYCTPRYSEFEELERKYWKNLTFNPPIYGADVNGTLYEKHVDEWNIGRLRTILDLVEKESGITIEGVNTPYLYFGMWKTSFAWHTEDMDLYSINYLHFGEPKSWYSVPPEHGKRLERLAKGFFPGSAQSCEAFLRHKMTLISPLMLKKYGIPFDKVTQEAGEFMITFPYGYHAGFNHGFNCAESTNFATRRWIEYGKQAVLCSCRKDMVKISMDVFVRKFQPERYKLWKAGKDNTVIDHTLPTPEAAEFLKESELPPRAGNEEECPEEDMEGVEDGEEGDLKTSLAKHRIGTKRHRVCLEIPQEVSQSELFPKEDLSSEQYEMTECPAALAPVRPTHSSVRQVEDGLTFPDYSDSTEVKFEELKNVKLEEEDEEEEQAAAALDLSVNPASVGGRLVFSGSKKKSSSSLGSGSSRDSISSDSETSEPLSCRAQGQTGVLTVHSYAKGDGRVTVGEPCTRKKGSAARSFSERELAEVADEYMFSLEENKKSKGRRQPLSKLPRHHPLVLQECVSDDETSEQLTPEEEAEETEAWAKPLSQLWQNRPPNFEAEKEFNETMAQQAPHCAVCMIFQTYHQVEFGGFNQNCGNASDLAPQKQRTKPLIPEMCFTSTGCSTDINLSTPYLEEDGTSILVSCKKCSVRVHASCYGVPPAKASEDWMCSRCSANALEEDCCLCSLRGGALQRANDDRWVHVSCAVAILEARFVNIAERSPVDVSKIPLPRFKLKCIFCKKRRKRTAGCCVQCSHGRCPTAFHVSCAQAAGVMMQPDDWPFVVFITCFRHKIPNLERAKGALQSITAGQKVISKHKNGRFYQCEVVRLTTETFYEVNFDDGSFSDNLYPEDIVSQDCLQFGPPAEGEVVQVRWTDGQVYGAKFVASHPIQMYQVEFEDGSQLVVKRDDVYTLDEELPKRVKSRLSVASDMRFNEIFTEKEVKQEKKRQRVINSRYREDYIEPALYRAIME
As for `CCn1c(SCC(=O)Nc2nccs2)nnc1-c1ccncc1`, the Potency result is “inactive”. On the same count and under the same terms, the entry for `COc1cc(OC)cc(C(=O)NCCCn2ccnc2)c1` is “inactive”; for `CSc1n[nH]c(=S)n1N` it is 17.8 µM (active). As to `Cn1c(=O)n(C)c2cc(C(=O)Nc3ccc(Br)cc3)ccc21`, the Potency entry is “inactive”. On to `Cc1ccc2c(c1)C1CN(C)CCC1N2S(=O)(=O)c1ccc(Oc2ccc([N+](=O)[O-])cc2)cc1` (configuration not stated), for which the Potency was 22.4 µM (active). Same read-out and setting: then `COc1ccccc1OCCCn1c(-c2ccc(Cl)cc2)nc2ccccc2c1=O`, with “inactive”; and `Cc1ccc(CCNC(=O)c2ccc3c(c2)N(Cc2cc(C)ccc2C)C(=O)c2ccccc2S3=O)cc1` (configuration not stated), with “inactive”; and `CN(C)c1ccc(/C=C/C(=O)c2ccc(C(C)(C)C)cc2)cc1[N+](=O)[O-]`, with 11.2 µM (active). As to `O=C(CN1C(=O)COc2ccccc21)Nc1ccc(F)cc1`, the Potency is 50.1 µM (active).

Regarding `CNC(=O)[C@]1(C(F)(F)F)C[C@H](CCc2ccccc2)CCCO1`, the Potency entry is “inactive”. Take `C/C=C/c1ccc(OCCOc2ccc(C=O)cc2OC)c(OC)c1`: the Potency entry was “inactive”. The same measure, in the same setting: the entry for `CCC1=Nc2cc(C(=O)NCCCOC(C)C)ccc2Sc2ccc(C)cc21` is “inactive”; for `COc1ccc(CNC(=O)COC(=O)C(CCSC)N2C(=O)c3ccccc3C2=O)cc1` (configuration not stated) it is “inactive”; for `Cc1ccsc1CN(C(=O)c1oc2ccc(Br)cc2c1C)C1CCS(=O)(=O)C1` (configuration not stated) it is “inactive”. Same read-out and setting: then `Cc1ccc(NC(=O)c2cc(-c3ccc(C)o3)nc3ccccc23)nc1`, with 35.5 µM (active); and `O=C(CCc1nc(CN2CCN(S(=O)(=O)c3ccc(Br)cc3)CC2)no1)N1CCCCC1`, with “inactive”; and `Cc1ccc(NC(=O)NC(C)c2c(-n3cccc3)sc(C)c2C)c(C)c1` (configuration not stated), with “inactive”. Same read-out and setting: the entry for `Cc1ccc2nc(-c3ccc(O)cc3)c(Nc3ccc4c(c3)OCO4)n2c1` is “inactive”; for `COc1ccc(Cc2nnc(NC(=O)Cc3cccs3)s2)cc1` it is 28.2 µM (active); for `CCOc1ccc(NC(=O)CCc2c(C)nn(-c3ccc(N4CCCC4)nn3)c2C)cc1` it is “inactive”.

Turning to `O=C(Nc1ccccc1)C1CC(=O)n2c(nc3ccccc32)N1` (configuration not stated), the Potency is 8.91 µM (active).

Consider `COc1ccc(-c2ccc(OC)c(C3C4C=CCC(C)C4C(=O)N3Cc3ccccc3)c2)cc1C` (configuration not stated), for which the Potency result was “inactive”. Regarding `CCCC(=O)C1=C(N(C)c2ccccc2)CC(C)(C)C(C(=O)OC)C1=O` (configuration not stated), the Potency result is “inactive”. For the compound `N#C/C(=C/c1cccc([N+](=O)[O-])c1)c1nnc2n1CCCCC2`, the Potency entry was “inactive”.

As for `COc1ccc(Cl)cc1NC(=O)CCn1c(=O)c2cccn2c2ccccc21`, the Potency entry was “inactive”. Same read-out and setting: then `O=C(c1ccco1)N(Cc1cccs1)c1ccc(O)cc1`, with “inactive”. Consider `CCOC(=O)C1CCN(C(=O)/C=C/c2cc(OC)c(OC)c(OC)c2)CC1`, for which the activity change, negative = inhibition was 3.19% [at 57.1 µM] (inactive). Turning to `COc1ccc(CCNC(=O)CCCn2c(=O)c3ccccc3n(Cc3ccc(C)cc3)c2=O)cc1OC`, the Potency result is “inactive”. Consider `COc1ccc(NS(=O)(=O)c2cc(NC(=O)/C=C/c3cc(OC)c(OC)c(OC)c3)ccc2N2CCCCC2)cc1`, for which the Potency result is “inactive”. On the same count and under the same terms, the entry for `O=C(CSc1nc2ccccc2nc1Cc1ccccc1)N1CCCCC1` is “inactive”; for `OC[C@@H]1O[C@H](n2cnc3c(SCc4ccccc4)ncnc32)[C@H](O)[C@H]1O` it is “inactive”; for `COc1ccc(-n2nnc(-c3nsc(NC(=O)c4ccc(C)c(C)c4)n3)c2C)cc1Cl` it is “inactive”. Same read-out and setting: the figure for `CCOc1ccc(-n2c(O)c(/C=N/Nc3nnc(C)c(=O)[nH]3)c3ccccc3c2=O)cc1` is 28.2 µM (active). The same measure, in the same setting: then `Cc1cc(C)cc(NC(=O)Cc2csc(C)n2)c1`, with “inactive”. With `Cc1nn(-c2nc(-c3ccccc3)cc(C(F)(F)F)n2)c(C)c1Cl`, the Potency entry was “inactive”. Take `CO/N=C(\C(=O)N[C@@H]1C(=O)N2C(C(=O)O)=C(COC(C)=O)CS[C@H]12)c1csc(N)n1` (stereo in doubt): the Potency result was “inactive and 79.4 µM (active) and 56.2 µM (active)”. The same measure, in the same setting: then `CCCCN(C)c1nnc(NC(=O)Nc2ccc(Br)c(C)c2)s1`, with “inactive”; and `CCOC(=O)C1CCN(c2csc3ccc(C)cc3c2=O)CC1`, with 17.8 µM (active). The same measure, in the same setting: the entry for `CCn1c(C)nc2c1C(=O)c1ccccc1C2=O` is “inactive”; for `CCc1ccccc1NC(=O)CSc1nc(C)c(C(=O)Nc2ccccc2)c(-c2ccc(Cl)cc2)c1C#N` it is “inactive”. As for `O=C(CSc1ncc(S(=O)(=O)c2ccc(Br)cc2)c(=O)[nH]1)Nc1ccc2c(c1)OCCO2`, the Potency result is “inactive”.

For the compound `COc1ccccc1CN1CCC(CNC(=O)c2cnn(-c3cccc(Cl)c3)c2C2CCN(C(=O)OC(C)(C)C)CC2)CC1`, the Potency entry is “inactive”. On the same count and under the same terms, the figure for `Cc1cc([N+](=O)[O-])c(NC2CCCCC2)c([N+](=O)[O-])c1` is 25.1 µM (active); for `CSc1ccc(CNCCN2CCOCC2)cc1` it is “inactive”. As to `CC(C)c1ccc(C(=O)NCCCc2ccccc2)cc1`, the Potency result was “inactive”. On to `COc1ccc(-c2ccc(CNCCCN3CCOCC3)o2)cc1Cl`, for which the Potency entry is “inactive”. Still for that read-out and setting: the entry for `Cc1cccc(Nc2nc(C)nc(N)c2S(=O)(=O)c2ccccc2)c1` is “inactive”; for `N#C/C(=C(\O)CCl)c1nnc2n1CCCCC2` it is 35.5 µM (active). On the same count and under the same terms, then `N#Cc1c(N)sc2c1CCN(C(=O)OCc1ccccc1)C2`, with 56.2 µM (active); and `O=[N+]([O-])c1ccc(S(=O)(=O)N2CCN(c3nc(-c4ccccc4)nc4ccccc34)CC2)cc1`, with “inactive”. With `Cc1nc2nc(SCC(=O)N(Cc3ccccc3)C(C)C)nn2c(C)c1Cc1ccccc1Cl`, the Potency result is “inactive”. On to `CC(CN1CCC(n2nccc2NC(=O)C2CCCC2)CC1)c1ccccc1` (configuration not stated), for which the Potency entry is “inactive”. Turning to `Cc1ccc(-c2nc(Cn3c(=O)cc(-c4ccccc4)c4c(C)nn(C)c43)c(C)o2)cc1`, the Potency entry is “inactive”. The same measure, in the same setting: the entry for `O=C(Nc1nonc1-c1ccc(Cl)cc1)c1ccco1` is “inactive”; for `COc1ccc(NC(=O)CSc2nc3ccccc3n2CC(=O)N2CCCCC2C)cc1` (configuration not stated) it is “inactive”; for `Cc1ccc(C)n1-c1nnc(N2CCC(C(=O)NCc3ccc(F)cc3)CC2)s1` it is “inactive”. The same measure, in the same setting: then `COc1cccc(CNCc2c(C(=O)O)n(Cc3ccc(C)cc3)c3cc(C)ccc23)c1OC`, with “inactive”.

As for `Cc1cccc(C(=O)Nc2ccc(-c3nc4ccccc4s3)c(C)c2)c1`, the Potency entry is “inactive”. The same measure, in the same setting: the entry for `CCCN(CCC)CCNC(=O)Cn1cnc2sc(C)c(S(=O)(=O)N3CCC(C)CC3)c2c1=O` is “inactive”; for `COc1cc(NS(=O)(=O)c2ccc3ccccc3c2)c2ncccc2c1` it is “inactive”; for `CCc1ccc(NC2Nc3cc(C)nn3S2)cc1` (configuration not stated) it is 22.4 µM (active). The same measure, in the same setting: then `CCN(CCCNC(=O)c1cc(Nc2ccc(OC)cc2)nc2ccccc12)c1cccc(C)c1`, with “inactive”; and `Cc1cc(C)cc(NC(=O)NC2CCCCCCC2)c1`, with “inactive”; and `COc1ccc(NC(=O)c2ccc3nc(CCc4ccccc4)oc3c2)c(OC)c1`, with “inactive”.

As for `O=C(Nc1ccc(OC(F)(F)F)cc1)C1CCCN(S(=O)(=O)c2ccc(Br)s2)C1` (configuration not stated), the Potency entry was “inactive”. Still for that read-out and setting: then `CC(=O)c1c(C)n(S(=O)(=O)c2ccc(Cl)cc2)c2ccc(NS(=O)(=O)c3ccc(Cl)cc3)cc12`, with “inactive”; and `COc1ccc(-c2cc(C(F)(F)F)nc(SCC(=O)N(C)Cc3ccccc3)n2)cc1OC`, with “inactive”. In the case of `COc1ccc(NC(=S)NCC2CCN(c3ccc(OC)cc3)C2)cc1` (configuration not stated), the Potency is 35.5 µM (active).

On to `COc1ccccc1CCNC(=O)c1cccn1-c1nnc(N2CCCCC2)s1`, for which the Potency entry was “inactive”. Same read-out and setting: the entry for `Cc1cccc(N2CCN(C(=O)Cn3ncc4c5ccccc5n(C)c4c3=O)CC2C)c1` (configuration not stated) is “inactive”; for `COc1ccccc1N1CCN(c2ncnc3onc(-c4cccc(Cl)c4)c23)CC1` it is “inactive”. With `Cc1ccc(N2CC(C(=O)Nc3ccc(S(=O)(=O)N4CCCC4)cc3)CC2=O)cc1C` (configuration not stated), the Potency result is “inactive”. Regarding `Cc1cccc(N2CCN(C(=O)CCn3c(=O)c4cccn4c4cccnc43)CC2C)c1` (configuration not stated), the Potency entry was “inactive”.

For the compound `COc1ccc(C(=O)Nc2ccc(-n3nncc3-c3ccccc3)cc2)cc1OC`, the Potency result was “inactive”. As for `N#Cc1ccccc1CN1C(=O)S/C(=C/c2cccn2-c2cccc(C(=O)O)c2)C1=O`, the Potency was 56.2 µM (active). Turning to `Cc1ccc(Oc2c(C(F)(F)F)oc3c(CN4CCCCC4)c(O)ccc3c2=O)cc1`, the Potency entry was “inactive”. The same measure, in the same setting: then `Cc1ccccc1-c1nc2scc(CCNC(=O)C(=O)Nc3ccc(F)cc3F)n2n1`, with “inactive”; and `Cc1ccc(Cl)cc1N1CCN(S(=O)(=O)c2cc3[nH]c(=O)c(=O)[nH]c3cc2C)CC1`, with “inactive”; and `O=C(Nc1ccc(-n2ccnc2P(=O)(O)c2ccccc2)cc1)c1ccccc1Br`, with 8.91 µM (active).

Take `Cc1cc(OCCCN2CCN(Cc3ccccc3)CC2)ccc1[N+](=O)[O-]`: the Potency was 10 µM (active). Same read-out and setting: the entry for `COC(=O)c1ccc(C2C(C(=O)Nc3ccccc3)=C(C)Nc3nc4ccccc4n32)cc1` (configuration not stated) is “inactive”; for `COc1ccc(C(=O)N(Cc2ccccc2)Cc2ccc(OC)c(COc3ccc(NC(C)=O)cc3)c2)c(O)c1` it is “inactive”; for `COc1ccc(S(=O)(=O)NCc2cccn2Cc2cccc(C)c2)cc1Cl` it is “inactive”. The same measure, in the same setting: then `CCCCN1C(=O)CCC(C(=O)O)C1c1ccc(OC)cc1` (configuration not stated), with 89.1 µM (active). `CCCCCn1c(=O)[nH]c2cc(C(=O)NCCN(C)CCCC)ccc2c1=O`: the Potency entry was “inactive”.

`COC(=O)c1ccccc1NC(=O)Cn1c(=O)cc(C)c2c(C)nn(-c3cccc(Cl)c3C)c21`: the Potency result was “inactive”. Same read-out and setting: the entry for `Cc1ccc2nc3c(cc(C(=O)NC4CCCCC4)c(=N)n3C(C)C)c(=O)n2c1` is “inactive”; for `CCOC(=O)c1sc(NC(=O)CSc2nc(C)cc(C(F)(F)F)n2)c(C#N)c1C` it is 50.1 µM (active); for `CCN(CC)CCN(C(=O)c1cccc([N+](=O)[O-])c1)c1nc2ccc(OC)cc2s1` it is “inactive”. Same read-out and setting: the entry for `CCCn1c(C)cc(-c2csc(NC(=O)CCc3nc4ccccc4c(=O)[nH]3)n2)c1C` is “inactive”. Same read-out and setting: the figure for `CCOC(=O)C1Nc2ccc(C(F)(F)F)cc2C2C=CCC12` (configuration not stated) is 50.1 µM (active). Regarding `CCn1c(=O)c2cc(C(=O)NCCc3ccc(Cl)cc3)sc2c2ccccc21`, the Potency result is “inactive”. On the same count and under the same terms, the entry for `O=C(CSc1nnc(COc2ccc(Cl)cc2)n1Cc1ccco1)N1CCNC1=O` is “inactive”.

For the compound `NS(=O)(=O)c1ccc2nc(NC(=O)COc3ccccc3)sc2c1`, the Potency result was “inactive”.

In the case of `CC1Cc2cc(S(=O)(=O)CCC(=O)NCc3ccc(Cl)cc3)ccc2N1C(=O)C1CC1` (configuration not stated), the Potency entry was “inactive”.

Turning to `CCOC(=O)c1c(C)oc2nc(C)nc(N3CCN(c4ccc(OC)cc4)CC3)c12`, the Potency is 39.8 µM (active). Still for that read-out and setting: the entry for `NCC(=O)c1cccc2ccc[n+]([O-])c12` is “inactive”.
